# Results from PubChem BioAssay (Tox21).
# “And” between values parts separate entries of the source, which are not always exact repeats. Equal entries are not always repeated. Inconclusive results are not listed. Entries that show only a call come without a potency. Some structures have more than one record in an assay (separate samples or runs), and their calls can disagree. The source made the active and inactive calls. The call rests on the fitted dose curve.
# Key:
# [1] = molecular target: Acetylcholinesterase (Homo sapiens) (UniProt P22303); experiment: Acetylcholinesterase (AChE) small molecule antagonists: colormetric cell-based qHTS assay (AID 1347395); further: nearly all actives have a fitted effect of over 30% in size
# Chain of Acetylcholinesterase (Homo sapiens) (P22303 whole entry, looked up): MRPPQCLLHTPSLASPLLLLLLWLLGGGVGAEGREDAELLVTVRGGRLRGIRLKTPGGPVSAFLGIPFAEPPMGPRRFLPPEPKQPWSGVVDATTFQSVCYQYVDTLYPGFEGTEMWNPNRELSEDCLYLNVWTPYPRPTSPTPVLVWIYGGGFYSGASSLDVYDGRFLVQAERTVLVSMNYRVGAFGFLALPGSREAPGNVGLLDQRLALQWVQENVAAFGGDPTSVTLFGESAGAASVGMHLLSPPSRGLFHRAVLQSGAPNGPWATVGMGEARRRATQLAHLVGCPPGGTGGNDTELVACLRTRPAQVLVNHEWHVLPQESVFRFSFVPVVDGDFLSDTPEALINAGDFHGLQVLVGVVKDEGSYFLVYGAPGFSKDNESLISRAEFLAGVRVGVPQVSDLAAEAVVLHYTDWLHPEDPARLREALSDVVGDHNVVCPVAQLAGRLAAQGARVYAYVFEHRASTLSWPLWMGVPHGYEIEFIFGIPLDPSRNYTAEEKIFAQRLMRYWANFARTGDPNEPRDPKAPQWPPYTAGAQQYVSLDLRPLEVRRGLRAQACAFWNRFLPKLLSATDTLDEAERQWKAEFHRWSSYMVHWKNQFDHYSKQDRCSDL
# Procedure, shortened: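 AChE inhibition read colorimetrically via DTNB–thiocholine in SH-SY5Y cells. Compound 30 min, substrate 90 min, both 37 C.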
# [2] = molecular target: Acetylcholinesterase (Homo sapiens) (UniProt P22303); experiment: Acetylcholinesterase (AChE) small molecule antagonists: enzyme-based qHTS assay (AID 1347397); settings: Potency: AChE enzyme activity inhibition; outcome: AChE enzyme activity inhibition; further: nearly all actives have a fitted effect of over 55% in size; further: potency means the concentration at half of the fitted maximal effect
# Procedure, shortened: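 rhAChE 50 mU/mL (dispensed) + cpd or DMSO, 30 min RT; add DTNB/acetylthiocholine cocktail, 10 min RT; colorimetric thiocholine readout. qHTS, 1536-well format.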
# [3] = molecular target: Acetylcholinesterase (Homo sapiens) (UniProt P22303); experiment: Acetylcholinesterase (AChE) small molecule antagonists: fluorescence cell-based qHTS assay (AID 1347398); settings: Potency: AChE activity; outcome: AChE activity; further: nearly all actives have a fitted effect of over 50% in size; further: potency means the concentration at half of the fitted maximal effect
# Procedure, shortened: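 Read-out is Thiolite Green fluorescence at Ex/Em = 490/520 nm, formed by reaction with thiocholine released when cellular AChE in SH-SY5Y cells hydrolyzes acetylthiocholine. Compounds were preincubated 30 min at 37 C before substrate.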
# [4] = molecular target: Acetylcholinesterase (Homo sapiens) (UniProt P22303); experiment: Acetylcholinesterase (AChE) small molecule antagonists: enzyme-based qHTS assay with human liver microsomes (AID 1347399); settings: Potency: qHTS inhibition; outcome: qHTS inhibition; further: nearly all actives have a fitted effect of over 60% in size
# Procedure, shortened: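 Recombinant human AChE (50 mU/mL in the enzyme mix) and human liver microsomes (0.25 mg/mL final) were preincubated with compound and NADPH (0.25 mg/mL final) for 30 min at 37 C. Acetylthiocholine/DTNB was then added; thiocholine was read colorimetrically after 10 min at room temperature.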
SMILES,Potency [1],Potency [2],Potency [3],Potency [4],"activity, negative = inhibition [1]","activity change, negative = inhibition [2]","activity change, negative = inhibition [3]","activity change, negative = inhibition [4]"
CC(=O)[O][Al][O]C(C)=O,inactive,inactive,inactive,inactive,,,,
Nc1nc(N)c2nc(CNc3ccc(C(=O)N[C@@H](CCC(=O)O)C(=O)O)cc3)cnc2n1,inactive,inactive,inactive,inactive,,,,
CCCCCCCCCCCC(=O)OCC(C)OC(=O)CCCCC(=O)O (stereo not given),inactive,inactive,inactive,inactive,,,,
CC(C)C(=O)OCCOc1ccccc1,inactive,inactive,inactive,inactive,,,,
CNC(=O)CN(CCN(CCN(CC(=O)[O-])CC(=O)NC)CC(=O)[O-])CC(=O)[O-].O.[Gd+3],inactive,inactive,inactive,inactive,,,,
CCOC(=O)NCCOc1ccc(Oc2ccccc2)cc1,inactive,inactive,inactive,inactive,,,,
C=CC(C)(O)CC/C=C(/C)CCC=C(C)C (stereo not given),inactive,inactive,inactive,inactive,,,,
CC[C@H]1OC(=O)[C@H](C)[C@@H](O[C@H]2C[C@@](C)(OC)[C@@H](O)[C@H](C)O2)[C@H](C)[C@@H](O[C@@H]2O[C@H](C)C[C@H](N(C)C)[C@H]2O)[C@](C)(O)C[C@@H](C)/C(=N\OCOCCOC)[C@H](C)[C@@H](O)[C@]1(C)O,inactive,inactive,inactive,inactive,,,,
O=C(O)c1ccc2cc(C(=O)O)ccc2c1,inactive,inactive,inactive,inactive,,,,
O=C(O)c1ccc(C(=O)O)cc1,inactive,inactive,inactive,inactive,,,,
C/C=C/C=N/NC(=O)c1ccncc1,inactive,inactive,inactive,inactive,,,,
COc1c(Cl)ccc(Cl)c1C(=O)O,inactive,inactive,inactive,inactive,,,,
C=C(C)C(N)=O,inactive,inactive,inactive,inactive,,,,
C[Si](C)O[Si](C)(C)O[Si](C)(C)O[Si](C)C,inactive,inactive,inactive,inactive,,,,
CN(C)CCCOC1(Cc2ccccc2)CCCCCC1,inactive,inactive,inactive,inactive,,,,
CC(=O)CC(=O)c1ccccc1,inactive,inactive,inactive,inactive,,,,
c1cc(C(c2ccc(OCC3CO3)cc2)C(c2ccc(OCC3CO3)cc2)c2ccc(OCC3CO3)cc2)ccc1OCC1CO1 (stereo not given),inactive,inactive,inactive,inactive,,,,
Cc1ccc(C(C)(C)C)c(O)c1,inactive,inactive,inactive,inactive,,,,
Nc1nc2ccc([N+](=O)[O-])cc2s1,inactive,inactive,inactive,inactive,,,,
Cc1cn([C@H]2C=C[C@@H](CO)O2)c(=O)[nH]c1=O,inactive,inactive,inactive,inactive,,,,

SMILES,Potency [1],Potency [2],Potency [3],Potency [4],"activity, negative = inhibition [1]","activity change, negative = inhibition [2]","activity change, negative = inhibition [3]","activity change, negative = inhibition [4]"
COc1cc(C=O)ccc1OC(=O)C(C)C,inactive,inactive,inactive,inactive,,,,
CCC(=O)Oc1ccc(/C(CC)=C(\CC)c2ccc(OC(=O)CC)cc2)cc1,inactive,inactive,inactive,inactive,,,,
CC(C)C(=O)OCc1ccccc1,inactive,inactive,inactive,inactive,,,,
Cc1ccc(S(=O)(=O)Oc2ccc(N=Nc3ccc(-c4ccc(N=Nc5c(O)ccc6cc(S(=O)(=O)O)cc(S(=O)(=O)O)c56)c(C)c4)cc3C)cc2)cc1,inactive,8.97 µM (active) and 4.12 µM (active),inactive,inactive,,,,
C#C[C@]1(O)CC[C@H]2[C@@H]3CCC4=Cc5oncc5C[C@]4(C)[C@H]3CC[C@@]21C,inactive,inactive,inactive,inactive,,,,
Cc1ccc([N+](=O)[O-])cc1S(=O)(=O)O,inactive,inactive,inactive,inactive,,,,
O=C=NC1CCC(CC2CCC(N=C=O)CC2)CC1 (stereo not given),inactive,inactive,inactive,inactive,,,,
CN(C)CCN1CCOCC1,inactive,inactive,inactive,inactive,,,,
CC(=O)C(=O)O,inactive,inactive,inactive,inactive,,,,
CCCCC(CC)CN1C(=O)C2C3C=CC(C3)C2C1=O (stereo not given),inactive,inactive,inactive,inactive,,,,
Cc1cc(F)ccc1-c1cc(N2CC[C@@H](O)[C@H]2CO)ncc1N(C)C(=O)C(C)(C)c1cc(C(F)(F)F)cc(C(F)(F)F)c1,inactive,inactive,inactive,inactive,,,,
CC(C)(C)CC(C)(C)c1ccc(Nc2ccc(C(C)(C)CC(C)(C)C)cc2)cc1,,,,,-3.03% [at 10.5 µM] (inactive),-6.81% [at 10.5 µM] (inactive),-4.09% [at 10.5 µM] (inactive),0.323% [at 10.5 µM] (inactive)
CCCCC[C@H](O)/C=C/[C@H]1[C@H](O)CC(=O)[C@@H]1C/C=C\CCCC(=O)O,inactive,inactive,inactive,inactive,,,,
COCC(C)OC(C)=O (stereo not given),inactive,inactive,inactive,inactive,,,,
CCCCOCC(C)OCC(C)O (stereo not given),inactive,57.8 µM (active),29 µM (active),inactive,,,,
CCCCCCCCCCCCCC[N+](C)(C)C,inactive,30.6 µM (active) and 70.9 µM (active) and inactive,61.1 µM (active) and 39.9 µM (active),inactive,,,,
Cc1cc(=O)[nH]c(=S)[nH]1,inactive,inactive,inactive,inactive,,,,
Nc1cccc2c1CN(C1CCC(=O)NC1=O)C2=O (stereo not given),inactive,inactive,inactive,inactive,,,,
CCCCC(CC)COC(=O)CCCCCCCCC(=O)OCC(CC)CCCC (stereo not given),inactive,inactive,inactive,inactive,,,,
CCN1CCCC1CN (stereo not given),inactive,inactive,inactive,inactive,,,,

SMILES,Potency [1],Potency [2],Potency [3],Potency [4],"activity, negative = inhibition [1]","activity change, negative = inhibition [2]","activity change, negative = inhibition [3]","activity change, negative = inhibition [4]"
C=C(C)C(=O)O[C@H]1C[C@@H]2CC[C@@]1(C)C2(C)C,inactive,inactive,inactive,inactive,,,,
O=C1CCCCCCCCCCCC(=O)OCCO1,inactive,inactive,inactive,inactive,,,,
O=C(O)Cc1cc(I)c(Oc2cc(I)c(O)c(I)c2)c(I)c1,inactive,inactive,inactive,inactive,,,,
C[C@@H](Oc1ccc(CNC(=O)c2cccnc2Oc2ccc3c(c2)OCO3)c(F)c1)C(=O)O,inactive,inactive,inactive,inactive,,,,
CCCCCCCCN,inactive,inactive,inactive,inactive,,,,
C=CC(=O)OCCC#N,inactive,inactive,inactive,inactive,,,,
NC(=O)Cc1cccc(C(=O)c2ccccc2)c1N,inactive,inactive,inactive,inactive,,,,
CCC(=O)OCCc1ccccc1,inactive,inactive,inactive,inactive,,,,
COc1ccccc1OCC(O)COC(N)=O (stereo not given),inactive,inactive,inactive,inactive,,,,
CN(C)CCOCCN(C)C,inactive,inactive,inactive,inactive,,,,
CC(C(=O)O)c1ccc(/C=C2\CCCCC2=O)cc1 (stereo not given),inactive,inactive,inactive,inactive,,,,
COc1ccc(/C(C)=C/C(=O)O)c(OC)c1,inactive,inactive,inactive,inactive,,,,
Cc1ccc(C)c([N+](=O)[O-])c1,inactive,inactive,inactive,inactive,,,,
CCCCC(CC)C(=O)O (stereo not given),inactive,inactive,inactive,inactive,,,,
CC(C)(CO)[N+](=O)[O-],inactive,inactive,inactive,inactive,,,,
CCC(C)OC(=O)N1CCCCC1CCO (stereo not given),inactive,inactive,inactive,inactive,,,,
C[N+]1(C)CCC(=C(c2ccccc2)c2ccccc2)CC1,inactive,inactive,inactive,inactive,,,,
CCN(Cc1cccnc1)C(=O)c1cccc(Cl)c1[C@]1(C)C(=O)N(Cc2ccc(OC)cc2OC)c2ccc(Cl)cc21,inactive,inactive,inactive,inactive,,,,
CCOC(=O)NNc1ccc(N(CC)CC(C)O)nn1 (stereo not given),inactive,inactive,inactive,inactive,,,,
CCC(=O)O,inactive,inactive,inactive,inactive,,,,
